# From the antibiotic and cytotoxicity screens of Wong et al. (2023)
# The campaign covered roughly 39,000 compounds. About 3,300 (8.5%) were called active. The sample as a whole holds a higher share of actives than the screen did.
# Test system: HepG2
# Assay: cytotoxicity call (relative viability < 0.9)
# Settings: 10 µM
row,Compound,cytotoxicity call
1,C[C@H](CO)N1C[C@H](C)[C@@H](CN(C)C(=O)Nc2ccc(F)cc2)OCCCC[C@H](C)Oc2ccc(NS(=O)(=O)c3ccc(Cl)cc3)cc2C1=O,inactive
2,CCC(=O)N[C@H]1CC[C@@H](CC(=O)OC)O[C@H]1CO,inactive
3,Cc1noc(C)c1S(=O)(=O)Nc1cccc2c1O[C@H](CN(C)S(=O)(=O)c1ccc(F)cc1)[C@@H](C)CN([C@H](C)CO)C2=O,inactive
4,Cc1ccc(S(=O)(=O)Nc2ccc3c(c2)C(=O)N([C@H](C)CO)C[C@H](C)[C@@H](CN(C)C(=O)Nc2ccc4c(c2)OCO4)OCCCC[C@H](C)O3)cc1,inactive
5,COC1=C2C[C@H](C)C[C@H](OC)[C@@H](O)[C@H](C)/C=C(\C)[C@H](OC(N)=O)[C@H](OC)/C=C/C=C(\C)C(=O)NC(=CC1=O)C2=O,active
6,C[C@@H]1CCCCO[C@@H](CN(C)S(=O)(=O)c2ccccc2)[C@H](C)CN([C@H](C)CO)C(=O)c2cc(NC(=O)CCC(F)(F)F)ccc2O1,inactive
7,O=C(C[C@@H]1C[C@H]2c3cc(NC(=O)Nc4ccccc4)ccc3O[C@H]2[C@H](CO)O1)NCCN1CCCCC1,inactive
8,CCOC(=O)[C@@H](N)Cc1ccccc1,inactive
9,COc1ccc([Si](C)(C)[C@@H]2[C@@H](CC(=O)N(CCO)Cc3ccccc3)O[C@]3(C(=O)N(Cc4cccc(N5CCOC5=O)c4)c4ccccc43)[C@H]2C)cc1,inactive
10,C[C@@H]1CCCCO[C@@H](CN(C)C(=O)C2CCCCC2)[C@H](C)CN([C@@H](C)CO)C(=O)c2cc(NC(=O)c3ccncc3)ccc2O1,inactive
11,Cc1ccc(S(=O)(=O)Nc2ccc3c(c2)C(=O)N([C@H](C)CO)C[C@H](C)[C@@H](CN(C)C(=O)Nc2ccc(F)cc2)OCCCC[C@H](C)O3)cc1,active
12,COc1ccc(CN(C)C[C@H]2OCCCC[C@@H](C)Oc3ccc(NC(=O)Nc4cccc5ccccc45)cc3C(=O)N([C@H](C)CO)C[C@@H]2C)cc1,active
13,C[C@H]1CN([C@@H](C)CO)C(=O)c2cc(NS(=O)(=O)c3ccccc3)ccc2O[C@@H]1CN(C)Cc1ccc(Cl)c(Cl)c1,inactive
14,C#CCN1[C@H](/C=C/C2CC2)[C@H](Cc2ccccc2)OC(=O)[C@@H]1Cc1ccc(-n2cc(COc3ccccc3/C=C(C)/C=C/C(=O)NO)nn2)cc1,active
15,Cc1noc(C)c1S(=O)(=O)N(C)C[C@@H]1OCc2cn(nn2)CCCC(=O)N([C@@H](C)CO)C[C@H]1C,inactive
16,CN1C(=O)[C@@H]2[C@@H]3C[C@H]4[C@@H](O[C@H]1[C@H]42)[C@H]3O,inactive
17,C[C@@H]1CCCCO[C@H](CN(C)C(=O)Nc2ccc(C(F)(F)F)cc2)[C@H](C)CN([C@H](C)CO)C(=O)c2cc(NS(=O)(=O)c3cn(C)cn3)ccc2O1,inactive
18,COC(=O)[C@H]1C[C@@]2(C(=O)O)C[C@](C(=O)O)(C[C@@H](C(=O)OC)C2=O)C1=O,inactive
19,C[C@H]1CN([C@@H](C)CO)C(=O)c2cccc(NC(=O)c3ccc(-c4nccs4)cc3)c2O[C@H]1CN(C)C(=O)Nc1ccc(C(F)(F)F)cc1,inactive
20,C[C@@H]1CCCCO[C@@H](CN(C)Cc2ccc(C(F)(F)F)cc2)[C@H](C)CN([C@@H](C)CO)C(=O)c2cc(NC(=O)Nc3ccccc3)ccc2O1,inactive
21,COc1ccccc1CNC(=O)C[C@@H]1CC[C@H]2[C@@H](COC[C@H](O)CN2C(=O)Nc2ccc(Cl)cc2)O1,inactive
22,C[C@@H]1CCCCO[C@H](CN(C)C(=O)Nc2ccc(C(F)(F)F)cc2)[C@H](C)CN([C@@H](C)CO)C(=O)c2cc(NC(=O)c3ccccc3)ccc2O1,inactive
23,CN1C(=O)c2cc(NC(=O)c3ccc(C(F)(F)F)cc3)ccc2OC[C@H]2O[C@H](CC(=O)NC3Cc4ccccc4C3)CC[C@@H]21,inactive
24,COc1cc(OC)c(C(=O)CCCN2CCCC2)c(OC)c1.Cl,inactive
25,C[C@@H]1CCCCO[C@H](CN(C)CC2CCCCC2)[C@H](C)CN([C@H](C)CO)C(=O)c2cc(NC(=O)NC3CCCCC3)ccc2O1,active

row,Compound,cytotoxicity call
1,C[C@@H]1CCCCO[C@@H](CN(C)C(=O)Nc2ccc(F)cc2)[C@H](C)CN([C@H](C)CO)C(=O)c2cc(NC(=O)Nc3ccc(F)cc3)ccc2O1,inactive
2,Cc1noc(C)c1NC(=O)Nc1ccc2c(c1)C(=O)N([C@H](C)CO)C[C@H](C)[C@H](CN(C)Cc1ccc(Cl)c(Cl)c1)O2,inactive
3,CN1CCN(C(=O)C[C@@H]2CC[C@H]3[C@@H](COC[C@@H](O)CN3C(=O)C3CCOCC3)O2)CC1,inactive
4,C[C@H]1CN([C@@H](C)CO)C(=O)Cc2cc(NC(=O)Cn3cnnn3)ccc2O[C@@H]1CN(C)Cc1ccc(Cl)c(Cl)c1,inactive
5,C[C@@H]1CN([C@H](C)CO)S(=O)(=O)c2ccc(-c3cccc(C#N)c3)cc2O[C@H]1CN(C)C(=O)c1cccnc1,inactive
6,O=C(C[C@H]1C[C@H]2c3cc(NC(=O)NC4CCCC4)ccc3O[C@H]2[C@@H](CO)O1)NCc1ccc(-c2ccccc2)cc1,inactive
7,COc1ccc(CN(C)C[C@H]2OCCCC[C@H](C)Oc3ccc(NC(=O)Nc4cccc5ccccc45)cc3C(=O)N([C@@H](C)CO)C[C@H]2C)cc1,inactive
8,O=C(Cc1nn[nH]n1)NS(=O)(=O)c1ccccc1,inactive
9,OC[C@H]1O[C@@H](O)[C@@H](O)[C@@H](O)[C@@H]1O,inactive
10,C[C@@H]1CN([C@@H](C)CO)C(=O)c2cc(C#CCN(C)C)cnc2O[C@H]1CN(C)C(=O)c1ccc2c(c1)OCO2,inactive
11,C[C@H]1CN([C@@H](C)CO)S(=O)(=O)c2ccc(C#CC3CC3)cc2O[C@H]1CN(C)Cc1ccccc1F,inactive
12,NCCCC[C@H](NC(=O)[C@@H]1CCCN1C(=O)[C@@H]1CSSC[C@H](N)C(=O)N[C@@H](Cc2ccccc2)C(=O)N[C@@H](Cc2ccccc2)C(=O)NC(CCC(N)=O)C(=O)N[C@@H](CC(N)=O)C(=O)N1)C(=O)NCC(N)=O (stereo not given in full),inactive
13,O=C1CCNCCN1,inactive
14,C[C@@H]1CN([C@@H](C)CO)C(=O)c2cccc(NC(=O)Nc3ccccc3)c2O[C@@H]1CN(C)Cc1ccc(Cl)c(Cl)c1,inactive
15,O=C(C[C@H]1CC[C@H]2[C@@H](COC[C@H](O)CN2S(=O)(=O)c2cccc(F)c2)O1)NCCCN1CCOCC1,inactive
16,CN(C)CCCCNC(=O)[C@@H]1C[C@@H]2C(=O)N[C@@H](CCCCN)C(=O)N2[C@@H]1c1ccc(O)cc1,inactive
17,C[C@H]1CN([C@@H](C)CO)C(=O)c2cc(C#CC3(O)CCCC3)cnc2O[C@H]1CN(C)C(=O)Cc1ccncc1,inactive
18,C=CCN(C#N)c1nc(N(C)C)nc(N(C)C)n1,inactive
19,C[C@@H]1CCCCO[C@H](CN(C)S(=O)(=O)c2ccc(F)cc2)[C@@H](C)CN([C@H](C)CO)C(=O)c2cc(NC(=O)c3ccccc3)ccc2O1,inactive
20,CNC(=O)c1ccc(Nc2ncc(C(F)(F)F)c(NCc3nccnc3N(C)S(C)(=O)=O)n2)cc1,active
21,C[C@H](CO)N1C[C@H](C)[C@@H](CN(C)S(=O)(=O)c2ccccc2F)Oc2cc(C#Cc3cccc(F)c3)ccc2S1(=O)=O,inactive
22,CCC1(O)C(=O)OCc2c1cc1n(c2=O)Cc2cc3c(CN(C)C)c(O)ccc3nc2-1.Cl (stereo not given),active
23,CC(=O)C1CCC2C3CC=C4CC(OC(=O)CCC(=O)O)CCC4(C)C3CCC12C (stereo not given),inactive
24,Cc1noc(C)c1S(=O)(=O)Nc1ccc2c(c1)C(=O)N([C@@H](C)CO)C[C@H](C)[C@H](CN(C)Cc1ccc3c(c1)OCO3)O2,inactive
25,C[C@@H]1CN([C@@H](C)CO)C(=O)c2cc(NC(=O)Nc3ccc(F)cc3)ccc2O[C@@H](C)CCCCO[C@H]1CN(C)Cc1ccc(C(F)(F)F)cc1,active

row,Compound,cytotoxicity call
1,O=C(C[C@H]1CC[C@H]2[C@@H](COC[C@@H](O)CN2C(=O)c2ccc(F)cc2)O1)NCCCN1CCOCC1,inactive
2,O=C1CN(c2ccccc2)C(=O)N1,inactive
3,O=C(C[C@@H]1CC[C@H]2[C@@H](COC[C@@H](O)CN2Cc2cc(F)ccc2F)O1)N[C@@H]1CCN(Cc2ccccc2)C1,inactive
4,C[C@@H]1CCCCO[C@@H](CN(C)Cc2ccncc2)[C@H](C)CN([C@@H](C)CO)C(=O)c2cc(NC(=O)Nc3ccccc3)ccc2O1,inactive
5,C[C@@H]1CN([C@@H](C)CO)C(=O)c2cccc(NC(=O)CCCCCC(=O)Nc3ccccc3N)c2O[C@@H]1CN(C)Cc1ccc(Cl)c(Cl)c1,inactive
6,CO[C@H]1/C=C\C=C(/C)C(=O)NC2=CC(=O)C(NCCN(C)C)=C(C[C@@H](C)C[C@H](OC)[C@H](O)[C@@H](C)/C=C(\C)[C@@H]1OC(N)=O)C2=O,active
7,CC(C)(C)[S@](=O)N1Cc2cc(C(=O)N3CCc4ccccc4C3)nc(-c3cccc(-c4cccnc4)c3)c2[C@@H]1CCO,inactive
8,CC(=O)O[C@H]1C[C@@H]2CC[C@@H]3[C@H](CC[C@@]4(C)[C@H]3C[C@H]([N+]3(C)CCCCC3)[C@@H]4OC(C)=O)[C@@]2(C)C[C@@H]1N1CCCCC1,inactive
9,C[C@H](CO)N1C[C@H](C)[C@@H](CN(C)S(=O)(=O)c2ccc(Cl)cc2)Oc2ccc(NC(=O)CCCN(C)C)cc2CC1=O,inactive
10,CC(C)(C)OC(=O)Nc1cccc([C@@H]2CC(=O)N(C(=O)OCc3ccccc3)[C@@H]2C(=O)Nc2cccc3cccnc23)c1,inactive
11,C[C@H](CO)N1C[C@H](C)[C@@H](CN(C)C(=O)Nc2ccccc2)OCCCC[C@H](C)Oc2ccc(NC(=O)Nc3ccc(C(F)(F)F)cc3)cc2C1=O,inactive
12,NC(=O)Cn1c(=O)c2ccccc2n(CC(N)=O)c1=O,inactive
13,O=C(C[C@@H]1CC[C@H]2[C@@H](COC[C@H](O)CN2C(=O)Nc2ccc(C(F)(F)F)cc2)O1)NCCc1ccncc1,inactive
14,O=C(C[C@@H]1CC[C@@H]2[C@H](COC[C@@H](O)CN2Cc2cc(F)ccc2F)O1)N[C@H]1CCN(Cc2ccccc2)C1,inactive
15,CN1CCN(C(=O)C[C@@H]2CC[C@H]3[C@@H](COC[C@H](O)CN3Cc3ccc(Oc4ccccc4)cc3)O2)CC1,inactive
16,C[C@H]1CCCCO[C@@H](CN(C)C(=O)Nc2cccc3ccccc23)[C@@H](C)CN([C@@H](C)CO)C(=O)c2cc(NC(=O)Cc3ccccc3)ccc2O1,active
17,C[C@@H]1CN([C@H](C)CO)C(=O)Cc2cc(NC(=O)c3ccncc3)ccc2O[C@@H]1CN(C)Cc1ccncc1,inactive
18,C[C@@H]1CN([C@@H](C)CO)C(=O)Cc2cc(NC(=O)CCCCCC(=O)Nc3ccccc3N)ccc2O[C@@H]1CN(C)C(=O)Nc1cccc2ccccc12,inactive
19,CCCCCS(=O)(=O)CCCCCCCCCCn1c(-c2ccc(O)cc2)c(C)c2cc(O)ccc21,active
20,CN(C)CCCNC(=O)[C@H]1[C@H](CO)[C@H]2Cn3c(ccc(-c4ccncc4)c3=O)[C@@H]1N2C(=O)C1CC1,inactive
21,C[C@@H]1CN([C@@H](C)CO)C(=O)c2cc(C#C[C@@H](C)O)cnc2O[C@@H]1CN(C)C(=O)CN1CCOCC1,inactive
22,C[C@@H]1CN([C@@H](C)CO)C(=O)Cc2cc(NC(=O)C3CCCCC3)ccc2O[C@H]1CN(C)Cc1ccc(-c2ccccc2)cc1,inactive
23,C[C@H](CO)N1C[C@H](C)[C@H](CN(C)CC2CCCCC2)OCCCC[C@H](C)Oc2ccc(NC(=O)Nc3cccc4ccccc34)cc2C1=O,active
24,COc1ccc(C(=O)NCc2ccc(OCCN(C)C)cc2)cc1OC,inactive
25,COc1ccc(CN(C)C[C@@H]2OCCCC[C@H](C)Oc3ccc(NC(=O)Nc4ccc(OC)cc4)cc3C(=O)N([C@@H](C)CO)C[C@@H]2C)cc1,active
